# esBAF inh – blocks esBAF chromatin remodeling in mouse ES cells | Bmi1-luciferase knock-in reporter, 24 h; 100% = twice the neutral-well signal | reporter increase, % at 12.5 µM | 2% of 350,000 active; in the data active means activation above about 40%; inconclusive means no clear call, values can overlap the other calls;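 further: 0% = median of the plate's neutral control wells and 100% = double that signal; a rise in the Bmi1 reporter signal indicates esBAF inhibition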
# Wnt act – Wnt/beta-catenin pathway activation | Wnt/beta-catenin reporter cell assay, activator, plate reader | activation, % at 9.35 µM | 1.2% of 300,000 active | AID 743398; in the data active means activation above about 30%, passing the limit was not always enough; inconclusive means no clear call, values can overlap the other calls;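 further: 0% = neutral control wells and 100% = positive control wells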
# AHR activator – human AHR activation; AHR-responsive luciferase reporter cells, luminescence; activation, % at 5 µM; 2.5% of 320,000 active; AID 2796; in the data active means activation above about 47%;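 further: 0% = vehicle wells and 100% = reference agonist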
# Target sequence (P35869 whole entry, looked up): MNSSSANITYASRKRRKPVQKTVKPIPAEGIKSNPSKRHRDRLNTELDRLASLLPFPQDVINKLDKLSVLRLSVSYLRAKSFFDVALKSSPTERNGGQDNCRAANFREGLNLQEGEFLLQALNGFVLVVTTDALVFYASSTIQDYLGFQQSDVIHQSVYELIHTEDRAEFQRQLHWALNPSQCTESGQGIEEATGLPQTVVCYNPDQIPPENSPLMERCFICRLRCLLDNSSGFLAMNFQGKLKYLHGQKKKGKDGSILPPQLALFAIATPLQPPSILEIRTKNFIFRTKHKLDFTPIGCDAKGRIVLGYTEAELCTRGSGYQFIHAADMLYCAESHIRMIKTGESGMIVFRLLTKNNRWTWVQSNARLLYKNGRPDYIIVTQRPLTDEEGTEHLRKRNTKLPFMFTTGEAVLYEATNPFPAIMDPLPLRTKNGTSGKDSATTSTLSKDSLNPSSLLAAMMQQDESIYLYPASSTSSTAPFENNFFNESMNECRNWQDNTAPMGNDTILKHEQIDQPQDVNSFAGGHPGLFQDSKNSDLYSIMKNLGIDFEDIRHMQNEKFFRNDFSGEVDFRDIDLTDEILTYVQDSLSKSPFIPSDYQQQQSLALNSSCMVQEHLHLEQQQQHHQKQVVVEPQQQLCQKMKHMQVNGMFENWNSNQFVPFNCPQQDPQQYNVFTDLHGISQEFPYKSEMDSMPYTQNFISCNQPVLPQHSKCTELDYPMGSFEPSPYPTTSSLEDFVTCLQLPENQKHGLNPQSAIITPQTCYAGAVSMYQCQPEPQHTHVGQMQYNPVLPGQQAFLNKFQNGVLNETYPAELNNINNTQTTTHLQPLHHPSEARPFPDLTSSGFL
# GAA850 FXN act – activators of GAA850 frataxin (FXN) promoter; HEK293 lucGAA850 FXN promoter luciferase reporter, 24 h; percent of 10 µM SAHA response; activation, % at 6 µM; 0.56% of 360,000 active; AID 540364;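 active means activation above the average of all compounds screened plus 3 SD, cutoff fixed separately per campaign, cut at about 7.5% in these data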;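 further: 0% = DMSO wells and 100% = 10 µM SAHA wells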
# MITF act – MITF TRPM1 promoter activation in melanoma cells. AID 588334. activation, % at 12.5 µM. SK-MEL-5 TRPM1-promoter luciferase, 24 h; % of positive control, neutral wells = 0. 0.75% of 300,000 active;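 active means mean activation of at least 80% with every replicate also reaching 80%; inconclusive means mean reaches 80% but some replicate falls short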;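 further: 0% = neutral control wells and 100% = parthenolide positive control wells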
# AHR act confirm – confirmation of human aryl hydrocarbon receptor activators. shares compounds with AHR activator. human cells, AHR-responsive luciferase reporter, luminescence. activation, % at 9 µM. 87% of 2,300 active; in the data active means activation above about 49%;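 further: HepG2 hepatoma cells carrying a DRE-driven firefly luciferase reporter; 0% = vehicle wells and 100% = reference agonist wells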
# PXR act counter – activates human PXR in AHR activator counter-screen. cell-based PXR reporter, luciferase luminescence. 88% of 2,300 active. activation, % at 11.6 µM. shares compounds with AHR activator; in the data active means activation above about 11%;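 further: human hepatoma DPX-2 cells expressing full-length human PXR; 0% = DMSO and 100% = reference agonist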
# Starred values were filed as active, the others as inactive; ? = inconclusive; / = not tested or not shown. Compounds with a hit are over-represented: about 4.2% of the library has one in this group of screens.
SMILES,esBAF inh,Wnt act,AHR activator,GAA850 FXN act,MITF act,AHR act confirm,PXR act counter
Cn1ccsc1=NC(=O)c1ccc(Cl)cc1,/,15,88*,5,31,126*,25*
O=C(CSc1ncn[nH]1)N1N=C2/C(=C/c3ccccc3)CCCC2C1c1ccccc1 (stereo unspecified),/,/,98*,-3,-22,88*,74*
COC(=O)[C@H](C)NC(=O)NCc1ccc(F)cc1,3,-1,0,-1,-3,/,/
Cn1ccsc1=NC(=O)c1ccc(CS(C)(=O)=O)cc1,17,4,11,1,-3,/,/
C[C@H](CO)N1C[C@H](C)[C@H](CN(C)Cc2ccc(C(=O)O)cc2)Oc2ccc(NS(=O)(=O)c3ccc(Cl)cc3)cc2C1=O,0,/,/,/,/,/,/
O=C1CCCc2nc3c(cc21)C(O)Oc1c-3ccc2ccccc12 (stereo unspecified),/,0,148*,1,?,13,45*
N/C(=N\OC(=O)c1cccc2ccccc12)c1ccc(Br)cc1,/,3,96*,-1,-3,99*,15*
C=CCNc1ncnc2c1[nH]c1ccc(Cl)cc12,-2,/,110*,4,/,113*,44*
Cc1occc1C(=O)Nc1sc2c(c1C(N)=O)CCCCC2,47*,/,83*,6,69,79*,49*
O=C(NNC(=O)c1sccc1-n1cccc1)c1ccc(F)cc1,3,-1,112*,-2,-9,46,6
COc1cccc(-c2nc(C(N)=O)c3[nH]c(=O)n(-c4cccc(Cl)c4)c3n2)c1OC,-4,-2,89*,0,12,93*,31*
C/C(CC(=O)Nc1cc(Cl)ccc1Cl)=N\NC(=O)c1ccco1,11,/,91*,4,6,12,16*
CC(C)NC(=O)N(C)C[C@@H]1Oc2c(NC(=O)Nc3ccc(C(F)(F)F)cc3)cccc2C(=O)N([C@H](C)CO)C[C@H]1C,0,/,/,/,/,/,/
NC1=NC2(CCCCC2)N=C(Nc2ccc(F)cc2F)N1,21,/,0,-1,-7,/,/
Cc1ccc(-c2cnc3cc(C)nn3c2)cc1,/,6,-5,1,2,/,/
Cc1noc(C)c1NC(=O)Nc1cccc2c1O[C@@H](CN(C)C(=O)Nc1c(C)noc1C)[C@H](C)CN([C@@H](C)CO)C2=O,-1,/,/,/,/,/,/
COc1ccc(CN(C)C[C@@H]2Oc3ccc(NC(=O)Cn4cnnn4)cc3CC(=O)N([C@H](C)CO)C[C@@H]2C)cc1,-1,/,/,/,/,/,/
O=C(C1CCCC1)N1[C@@H](CO)[C@@H]2c3ccccc3N(S(=O)(=O)c3ccccc3)C[C@@H]21,-5,/,/,/,/,/,/
FC(F)(F)c1cnc(N/N=C/c2ccncc2)c(Cl)c1,/,2,93*,2,-9,75*,18*
COc1ccccc1C#Cc1ccc([C@@H]2[C@H]3CN(C(=O)C4CCC4)CCCCN3[C@H]2CO)cc1,1,/,/,/,/,/,/
CCc1ccc(OC(=O)/C=C/c2ccco2)cc1,-4,-2,-1,1,/,/,/
CCCN(C)C[C@H]1OCCCC[C@H](C)Oc2ccc(NC(=O)NC3CCCCC3)cc2C(=O)N([C@@H](C)CO)C[C@H]1C,-7,/,/,/,/,/,/
CCOc1ccccc1NC(=O)CSc1ccc2nnc(-c3cccnc3)n2n1,/,-2,25,1,1,/,/
Cc1cc(C)c(-c2cc(NC(=O)COC(=O)c3ccc(C#N)cc3)n(-c3ccccc3)n2)cc1C,/,-1,129*,4,4,105*,82*
O=C(Nc1ccccc1)c1ccc(NCCN2C(=O)CCC2=O)c([N+](=O)[O-])c1,/,2,81*,2,-5,110*,23*
CCNC(=O)Nc1ccc2c(c1)C(=O)N(C)[C@H]1CC[C@@H](CC(=O)NCC3CCCCC3)O[C@H]1CO2,-5,/,/,/,/,/,/
O=C(CCn1nc(-c2ccccc2)ccc1=O)N1CCOCC1,/,1,8,2,1,/,/
Cc1sc2nc(CSc3cccc(C(F)(F)F)c3)[nH]c(=O)c2c1C,0,0,40,4,0,/,/
Clc1ccc2[nH]c(-c3ccccc3)cc2c1,60*,/,115*,2,46,138*,17*
O=C(NN=C1CCCC1)c1cccs1,/,/,17,4,5,/,/

# Source: PubChem BioAssay
